Tau fibril ThT: blocks human tau fibril formation measured by thioflavin T. P10636. recombinant tau K18 P301L, heparin-induced fibrillization, ThT fluorescence. Potency, µM (top dose mostly 57.4 µM), for the others: at the highest dose activity, negative = inhibition, hits mostly inhibitors. 270,000 tested, 2.1% active; further: potency means the concentration at half of the fitted maximal effect; nearly all actives have a fitted effect of over 55% in size
Target sequence (P10636 561-689 P618L limits assumed): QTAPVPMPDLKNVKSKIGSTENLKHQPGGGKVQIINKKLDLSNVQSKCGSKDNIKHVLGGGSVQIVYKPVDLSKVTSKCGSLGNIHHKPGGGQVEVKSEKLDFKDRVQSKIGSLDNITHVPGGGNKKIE
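Aggregation was driven by heparin (20 uM final) acting on recombinant tau […] bearing P301L in 100 mM sodium acetate pH 7; fibrils were detected with Thioflavin T.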
Tau fluor cs: counter-screen for tau fibril formation inhibitors | AID 1463 | Potency, µM (titrated, usually from 57.7 µM), for inactives: at the top dose activity change, negative = decrease | 280,000 tested, 0.93% active | tau K18 P301L Alexa594 fluorescence, heparin fibrillization; further: potency means the concentration at half of the fitted maximal effect; nearly all actives have a fitted effect of over 55% in size
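Human tau K18 P301L (15 uM unlabeled, 0.24 uM Alexa 594-labeled) in 100 mM sodium acetate pH 7 with 20 uM heparin, 6 hr at 37 C. ThT 30 uM added, 1 hr ambient; Alexa 594 FP and total fluorescence read at 555/632 nm.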
FBPA coupling cs: counter-screen for Giardia aldolase inhibitors: coupling enzyme system | activity change, negative = inhibition, % at 58.2 µM, hits read low | coupling enzyme system counterscreen, AmpLite Red fluorescence | 290,000 tested, 0.67% active; in the data active means activity change below about -30%
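Fluorescence at 525 nm excitation and 598 nm emission measured inhibition of the coupled detection system without aldolase. Compounds (at 57.5 uM final) were preincubated 10 min at room temperature with coupling enzyme reagent before a 20 min substrate/AmpLite Red step.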
Tau fibril FP: blocks human tau fibril formation measured by polarization; K18 P301L tau heparin fibrillization, Alexa594 FP, 6 h; Potency, µM (doses to about 57.7 µM), inactives show at the top dose activity, negative = inhibition, hits mostly inhibitors; 280,000 tested, 0.39% active; AID 1468; further: potency means the concentration at half of the fitted maximal effect; nearly all actives have a fitted effect of over 55% in size
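Read-out: fluorescence polarization of Alexa 594-labeled tau (0.24 uM), 555 nm excitation, 632 nm emission. Mixtures held 15 uM unlabeled K18 P301L, compound and 20 uM heparin, pH 7 acetate buffer, incubated 6 hr at 37 C.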
KDM4E inh: JMJD2E (human) inhibition; JMJD2E catalytic domain, FDH-coupled NADH fluorescence (FDH is formaldehyde dehydrogenase); 230,000 tested, 1.6% active; AID 2147; B2RXH2; Potency, µM (series often up to 57.1 µM), without a hit: at the highest dose activity change, negative = inhibition, hits mostly inhibitors; active means well fitted inhibition curve with a large enough effect, not every such curve was filed as active; inconclusive means small, poorly fitted or top-dose-only effect, or another doubt; inactive means no such curve, though single readings can be large or run the other way;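 further: potency means the concentration at half of the fitted maximal effect; 0% = wells with enzyme and -100% = buffer wells without enzyme; nearly all actives have a fitted effect of over 50% in size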
Target sequence (B2RXH2 1-337 limits assumed): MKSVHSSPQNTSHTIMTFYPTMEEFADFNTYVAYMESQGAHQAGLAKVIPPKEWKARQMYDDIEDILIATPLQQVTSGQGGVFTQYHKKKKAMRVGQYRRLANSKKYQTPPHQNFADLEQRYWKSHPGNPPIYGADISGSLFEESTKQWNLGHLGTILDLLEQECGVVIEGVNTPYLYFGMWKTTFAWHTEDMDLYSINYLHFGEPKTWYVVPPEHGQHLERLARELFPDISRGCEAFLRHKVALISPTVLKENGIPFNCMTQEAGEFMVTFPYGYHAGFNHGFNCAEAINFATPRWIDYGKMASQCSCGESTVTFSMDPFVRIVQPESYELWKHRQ
* marks the source's active call; other numbers are inactive results; ! = repeats disagree; [ ] = another dose, or the depositor's remark. Only some compounds are listed: those with a hit (about 3% of all), similar ones and a draw of the others. Unless noted, the call rests on the fitted dose curve; in most records, active means well fitted curve in the direction sought with a large enough effect; inconclusive means small, poorly fitted or top-dose-only effect, or another doubt; inactive means no such curve, though single readings can be large; an effect the other way counts as inactive or inconclusive. Unless noted, on the % scale 0 is the no-effect control and ±100 the full control effect.

Results for S=C(NCc1cccnc1)Nc1ccc(Oc2ccc(Cl)cc2)cc1 ?
Tau fibril ThT: -19%; Tau fluor cs: 13µM*[quencher]; FBPA coupling cs: 0; Tau fibril FP: inconclusive; KDM4E inh: -12%

Results for Cc1ccc(OCCN2CCN(CC(O)Cn3c4ccccc4c4ccccc43)CC2)cc1 (configuration not stated) ?
Tau fibril ThT: inconclusive; Tau fluor cs: -28%; FBPA coupling cs: -5; Tau fibril FP: -6%; KDM4E inh: 8.9µM*

Results for COc1cccc([C@@H]2Oc3ccc(OC)cc3C[C@H]2OC(=O)NS(=O)(=O)c2ccc(C)cc2)c1 ?
Tau fibril ThT: -7%; Tau fluor cs: -8%; FBPA coupling cs: -2; Tau fibril FP: -5%; KDM4E inh: -5%

How did CC(=O)Nc1ccc(N/C=C/C(=O)c2ccco2)cc1 do in these assays?
Tau fibril ThT: 10µM*; Tau fluor cs: -18%; FBPA coupling cs: -26; Tau fibril FP: 4%; KDM4E inh: 5%

How did Cc1ccc(NC2=C/C(=N\S(=O)(=O)c3cccs3)c3ccccc3C2=O)c(C)c1 do in these assays?
Tau fibril ThT: inconclusive; Tau fluor cs: inconclusive; FBPA coupling cs: -2; Tau fibril FP: 2%; KDM4E inh: -2%

How did CC(C)(C)NC(=O)NC(=O)CN1CCc2ccccc21 do in these assays?
Tau fibril ThT: -12%; Tau fluor cs: -23%; FBPA coupling cs: -39*; Tau fibril FP: 2%; KDM4E inh: -7%

How did Cc1noc(NS(=O)(=O)c2ccc(NC(=O)c3ccc(Br)cc3)cc2)c1C do in these assays?
Tau fibril ThT: -10%; Tau fluor cs: -17%; Tau fibril FP: -1%

What do the screens show for `O=c1c(O)c(-c2ccc(O)c(O)c2)oc2c(OC[C@@H]3O[C@@H](O)[C@@H](O)[C@H](O)[C@H]3O)c(O)cc(O)c12`?
Tau fibril ThT: 10µM*; Tau fluor cs: -21%; FBPA coupling cs: 7; Tau fibril FP: -15%; KDM4E inh: 5µM*

What do the screens show for `COC(=O)CSc1nc(N)c(C#N)c(-c2ccco2)c1C#N`?
Tau fibril ThT: inconclusive; Tau fluor cs: -15%; FBPA coupling cs: -3; Tau fibril FP: -1%; KDM4E inh: inconclusive

Results for COc1ccccc1NS(=O)(=O)c1cc(NC(=O)Nc2ccc(Cl)cc2Cl)ccc1N1CCCCC1 ?
Tau fibril ThT: 8%; Tau fluor cs: -20%; FBPA coupling cs: -4; Tau fibril FP: inconclusive; KDM4E inh: -25%

What do the screens show for `COc1ccc(-n2nc(C(=O)N3CCN(c4cccc(C)c4C)CC3)c3c4ccccc4n(C)c3c2=O)cc1`?
Tau fibril ThT: -1%; Tau fluor cs: -10%; Tau fibril FP: -10%

What do the screens show for `COc1cc(C(Nc2ccccn2)c2ccc3ccc(C)nc3c2O)cc(OC)c1O` (configuration not stated)?
Tau fibril ThT: 16µM*; Tau fluor cs: inconclusive; FBPA coupling cs: -9; Tau fibril FP: inconclusive; KDM4E inh: 22µM*

What do the screens show for `Cc1cc(F)ccc1S(=O)(=O)NCC(c1ccco1)S(=O)(=O)c1cccs1` (configuration not stated)?
Tau fibril ThT: -13%; Tau fluor cs: -23%; Tau fibril FP: -10%

How did Cc1ccc(NC(=O)CN2C(=O)N/C(=C/c3ccco3)C2=O)cc1 do in these assays?
Tau fibril ThT: inconclusive; Tau fluor cs: -24%; FBPA coupling cs: -7; Tau fibril FP: inconclusive; KDM4E inh: 16µM*

What do the screens show for `CCN(c1ccccc1)c1nnc(NC(=O)Nc2cccc(Br)c2)s1`?
Tau fibril ThT: 2%; Tau fluor cs: -3%; Tau fibril FP: 2%

How did CCCNC(=O)OC[C@@H]1O[C@H](CCO/N=C(\C)CCN2CCCCc3nc(C)c(C)cc32)C=C[C@@H]1Oc1ccc(OC)cc1 do in these assays?
Tau fibril ThT: -4%[11.5 µM]; Tau fluor cs: -7%[11.6 µM]; FBPA coupling cs: 1; Tau fibril FP: 2%[11.6 µM]

What do the screens show for `CCCCOC(=O)c1ccc(NC(=O)Nc2ccc(OC)c(OC)c2)cc1`?
Tau fibril ThT: inconclusive; Tau fluor cs: 6.3µM*[quencher]; FBPA coupling cs: -1; Tau fibril FP: -9%; KDM4E inh: 4%

Results for CN1/C(=C\C(=S)NC(=O)c2ccccc2Cl)C(C)(C)c2ccccc21 ?
Tau fibril ThT: 11µM*; Tau fluor cs: -4%; FBPA coupling cs: 0; Tau fibril FP: 5%; KDM4E inh: -3%

Results for Cc1ccc(C(=O)Nc2nc(-c3ccccn3)cs2)o1 ?
Tau fibril ThT: inconclusive; Tau fluor cs: -28%; FBPA coupling cs: -3; Tau fibril FP: -6%; KDM4E inh: inconclusive

Results for CC(=O)C1=C(S(=O)(=O)c2ccc(C)cc2)CS(=O)(=O)C1 ?
Tau fibril ThT: 25µM*; Tau fluor cs: -20%; FBPA coupling cs: 4; Tau fibril FP: 28µM*; KDM4E inh: 14µM*

How did Cc1ccc2c(c1)C(O)(c1c(C)[nH]c3ccccc13)C(=O)N2 (configuration not stated) do in these assays?
Tau fibril ThT: inconclusive; Tau fluor cs: inconclusive; FBPA coupling cs: -35*; Tau fibril FP: 11%; KDM4E inh: inconclusive

What do the screens show for `Cc1cc(/C=C(\C#N)C(=O)Nc2ccccc2)c(C)n1-c1ccc2c(c1)OCO2`?
Tau fibril ThT: inconclusive; Tau fluor cs: -27%; FBPA coupling cs: -2; Tau fibril FP: 3%; KDM4E inh: 25µM*

Results for CCCCCOc1ccc(CSCCNC(=S)Nc2ccccc2)cc1 ?
Tau fibril ThT: -13%; Tau fluor cs: inconclusive; FBPA coupling cs: 1; Tau fibril FP: 13µM*; KDM4E inh: -10%

What do the screens show for `O=C(CCCCCNC(=O)c1ccccc1)N/N=C/c1ccccc1O`?
Tau fibril ThT: -16%; Tau fluor cs: -17%; FBPA coupling cs: 7; Tau fibril FP: 0%; KDM4E inh: 25µM*

What do the screens show for `COc1ccc(N/C=C\C(=O)c2ccc(Br)cc2)cc1OC`?
Tau fibril ThT: 3.2µM*; Tau fluor cs: -10%; FBPA coupling cs: 1; Tau fibril FP: 0%; KDM4E inh: 8%

Results for CN(C)c1ccc(/C=C/c2ccc3ccccc3n2)cc1 ?
Tau fibril ThT: inconclusive; Tau fluor cs: inconclusive; FBPA coupling cs: 4; Tau fibril FP: 4%; KDM4E inh: 22µM*

How did CCc1nc2nc(C)cc(Nc3ccc(Br)cc3F)n2n1 do in these assays?
Tau fibril ThT: -2%; Tau fluor cs: -2%; Tau fibril FP: 6%

How did CCCS(=O)(=O)c1c(S(=O)(=O)CCC)c2cc(C(C)(C)C)ccn2c1C(=O)c1ccccc1 do in these assays?
Tau fibril ThT: inconclusive; Tau fluor cs: -8%; Tau fibril FP: 2%

How did N#CC1=C(N)OC2=C(C(=O)CCC2)C1c1ccccc1 (configuration not stated) do in these assays?
Tau fibril ThT: -7%; Tau fluor cs: -5%; FBPA coupling cs: -3; Tau fibril FP: -2%; KDM4E inh: 5%

How did CCCOC(=O)c1c(N)sc2c1CCC2 do in these assays?
Tau fibril ThT: inconclusive; Tau fluor cs: -11%; FBPA coupling cs: -1; Tau fibril FP: -3%; KDM4E inh: -15%

How did COC(=O)c1c(-c2ccc(Cl)cc2)noc1N1CCN(c2cccc(C(F)(F)F)c2)CC1 do in these assays?
Tau fibril ThT: inconclusive; Tau fluor cs: -10%; Tau fibril FP: -5%

Compound activity (PubChem BioAssay)
